# In the library only some 5.2% were active in any assay of this set; here they are far more common.
# VDR inhibitor: inhibitors of human vitamin D receptor; VDR-SRC2-3 peptide fluorescence polarization, 2 h; 400,000 compounds, 0.93% hits; Potency, µM, actives largely listed as inhibitors
#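 After 23 nl compound addition and a short centrifugation, plates sat for 2 hours at ambient temperature; polarization of fluorescence then indicated loss of VDR binding to peptide SRC2-3.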
# rTrxR1 inhibitor: rat TrxR1 inhibition. O89049. 390,000 compounds, 1% hits. Potency, µM (titrated, usually from 114 µM), most hits filed as inhibitors. recombinant rTrxR1, NADPH fluorescence consumption, selenite substrate; further: nearly all actives have a fitted effect of over 65% in size
# Target sequence (O89049 whole entry, looked up): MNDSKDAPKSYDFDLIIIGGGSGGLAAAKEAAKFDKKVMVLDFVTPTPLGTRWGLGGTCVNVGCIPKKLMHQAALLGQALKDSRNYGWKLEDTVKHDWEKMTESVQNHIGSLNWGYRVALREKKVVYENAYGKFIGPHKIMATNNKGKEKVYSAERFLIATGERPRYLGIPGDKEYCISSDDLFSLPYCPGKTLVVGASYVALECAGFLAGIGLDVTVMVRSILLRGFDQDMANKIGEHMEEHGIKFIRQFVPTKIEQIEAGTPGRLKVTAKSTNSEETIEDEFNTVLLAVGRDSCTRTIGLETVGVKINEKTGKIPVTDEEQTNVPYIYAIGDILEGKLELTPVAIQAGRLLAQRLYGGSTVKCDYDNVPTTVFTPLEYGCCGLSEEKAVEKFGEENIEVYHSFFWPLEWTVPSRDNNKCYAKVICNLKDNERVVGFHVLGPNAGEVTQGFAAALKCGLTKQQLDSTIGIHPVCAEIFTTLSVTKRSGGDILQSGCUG
#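 Rat TrxR1 (90 nM in the dispensed reagent) was pre-reduced with 400 uM NADPH for 5 min at room temperature, then incubated with compound for 15 min. After 400 uM selenite was added, NADPH fluorescence (Ex 340/Em 450 nm) was followed for 8 min.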
# IDH1 R132H inh: inhibitors of human mutant IDH1 R132H; AID 602179; IDH1-R132H enzyme, NADPH consumption, diaphorase/resazurin fluorescence; 390,000 compounds, 0.093% hits; O75874; Potency, µM (series often up to 76.6 µM), hits mostly inhibitors; further: nearly all actives have a fitted effect of over 65% in size
#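 IDH1-R132H (0.5 ug/mL dispensed) in pH 7.5 Tris buffer was preincubated 30 min with compound, then given a substrate mix of 0.016 mM NADPH and 2 mM alpha-KG for 80 min at room temperature; remaining NADPH was read by diaphorase/resazurin fluorescence.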
# PLK1 PBD inh: blocks phosphopeptide binding to human PLK1 polo-box domain | P53350 | Plk1 PBD binding of FITC phosphopeptide, fluorescence polarization | Potency, µM, most hits filed as inhibitors | 360,000 compounds, 2.8% hits | AID 720504; further: series mostly up to about 57 µM; nearly all actives have a fitted effect of over 65% in size
# TrxR1 substrate: substrates of rat thioredoxin reductase 1; O89049; purified TrxR1 substrate turnover, NADPH consumption readout; Potency, µM (highest dose often 114 µM); 390,000 compounds, 0.01% hits; further: nearly all actives have a fitted effect of over 50% in size
#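 Rat TrxR1, dispensed at 90 nM, was prereduced with 400 uM NADPH (final) for 5 min at ~22 deg C, then incubated with compound 15 min before 400 uM selenite. A first-read NADPH fluorescence drop versus no-compound background flagged substrates.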
# Sfp inh: Sfp phosphopantetheinyl transferase inhibition. Q9F4F7. Biochemical Sfp PPTase activity, qHTS. Potency, µM, usual class: inhibitors. 310,000 compounds, 3.5% hits. AID 1490;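 further: the enzyme is Sfp with the accession as filed and its product quenches rhodamine fluorescence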
#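 After 15 min at room temperature with compound, 15 nM Sfp received 5 uM rhodamine-CoA plus 12.5 uM BHQ-2-ybbR (50 mM Hepes pH 7.6, 10 mM MgCl2). Rate came from the fluorescence difference over 30 min, ex 525/em 598 nm.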
# Hits are given with their value; – = inactive; ? = inconclusive; · = no result given; [ ] = dose if it differs, or a comment. The call rests on the fitted dose curve; in most records, active means well fitted curve in the direction sought with a large enough effect; inconclusive means small, poorly fitted or top-dose-only effect, or another doubt; inactive means no such curve, though single readings can be large; an effect the other way counts as inactive or inconclusive.
SMILES,VDR inhibitor,rTrxR1 inhibitor,IDH1 R132H inh,PLK1 PBD inh,TrxR1 substrate,Sfp inh
COc1cc(/C=C2\SC(=S)N(CC(=O)O)C2=O)ccc1OS(=O)(=O)c1ccc(C)cc1,?,?,–,21µM,–,·
O=S(=O)(Nc1cccc2cccnc12)c1ccc(Br)s1,·,·,·,·,·,–
COc1ccc(C(=O)CC2(O)C(=O)N(CCc3ccccc3)c3ccc(Br)cc32)cc1OC (stereo not drawn),–,–,–,·,–,·
CCCCCCCCCCCCCCCC[n+]1cccc2ccccc21,–,–,–,?,–,25.1µM
CCCCCCCCCCCCCCC(C(=O)OC)C(O)(CC(=O)OC)C(=O)OC (stereo not drawn),–,·,·,·,·,–
O=C(Nc1nnc(C2CC2)s1)C1CCCCC1,–,–,–,–,–,·
COc1ccc(Br)cc1C1CC(=O)N2CN(Cc3ccccc3)CSC2=C1C#N (stereo not drawn),71µM,?,–,?,–,2.2µM
Nn1c(SCC(=O)Nc2ccc3c(c2)OCCO3)nnc(CCC(=O)O)c1=O,?,–,–,3.4µM,–,–
CCN(c1ccccc1)S(=O)(=O)c1ccc(Cl)c(NC(=O)CN2CCCCCC2)c1,–,–,–,–,–,56µM
COc1cc(/C=C2/SC(=S)N(Cc3ccccc3)C2=O)ccc1OS(C)(=O)=O,–,–,–,–,–,–
COc1ccc(C(=O)c2c(N)sc3c2CCN(C(=O)OC(C)(C)C)C3)cc1,–,–,–,–,–,79µM
Cn1c(SCC(=O)c2ccccc2F)nnc1C1CC1,?,?,–,?,–,50µM
CC1(C(=O)NS(=O)(=O)c2ccccc2C(F)(F)F)CCN1C(=O)CCC1CCCC1 (stereo not drawn),·,·,·,–,·,·
CCN1CCN(CCCN(Cc2ccco2)C(=S)Nc2cc(Cl)ccc2C)CC1,–,–,–,23.8µM,–,–
COC(=O)CSC1=C(C#N)C(c2ccc(C(C)C)cc2)CC(=O)N1 (stereo not drawn),–,–,–,–,–,–
CCNc1ncc2nc(-c3ccc(F)cc3)c(=O)n(CCOC)c2n1,–,·,·,·,·,–
CCOc1nc(OCC)c2cnn(C)c2n1,–,–,–,–,–,–
CN1CCc2nc(SCC(=O)Nc3ccc(OC(F)(F)F)cc3)c(C#N)c(-c3cccs3)c2C1,?,10µM,–,?,–,50µM
COC(=O)c1ccc(CSc2cc(C)c3ccccc3n2)o1,?,–,–,–,–,25µM
COc1ccc(N2CCN(C(=O)c3ccc4c(c3)CC(c3ccccc3)OC4=O)CC2)cc1 (stereo not drawn),–,–,–,–,–,·
CC(Sc1ccc2nnc(-c3ccc(F)cc3)n2n1)C(=O)O (stereo not drawn),?,–,–,27µM,–,–
CCCc1nn2c(=O)cc(CSCC(=O)Nc3nnc(CC)s3)nc2s1,–,?,–,–,–,–
COc1cc(C)ccc1OCCOCCOc1cccc2ccc(C)nc12,–,–,–,–,–,50µM
CCCN1C(=O)/C(=C/c2ccc(C)o2)NC1=S,·,·,·,·,·,20µM
CCNC(=O)c1c(NC(=O)Cc2coc3cc(C)cc(C)c23)sc2c1CCCC2,–,–,–,·,–,·
SMILES,VDR inhibitor,rTrxR1 inhibitor,IDH1 R132H inh,PLK1 PBD inh,TrxR1 substrate,Sfp inh
CCOC(=O)c1ccc(O)cc1,–,·,·,·,·,–
Cc1c(CN(C)C(=O)C2CCC(=O)N(Cc3ccccc3F)C2)[nH]c2ccccc12 (stereo not drawn),·,·,–,–,·,·
N#Cc1cccc(-c2cncnc2NCc2cccnc2)c1,–,·,·,·,·,–
CCc1ccc(NC(=O)CSc2nnc(CNC(=O)c3cccs3)o2)cc1,–,–,–,–,–,–
CNc1oc(-c2cccs2)nc1S(=O)(=O)c1ccccc1,?,–,–,–,–,–
Cc1ccc(/C=C2/NC(=O)N(Cc3ccc(Br)cc3)C2=O)o1,?,?,–,–,–,3.16µM
CS(=O)(=O)Nc1cccc(-c2cn3c(n2)SCC3)c1,?,32µM,–,?,–,–
COc1ccc(C(C)(O)c2nc(-c3ccc(Cl)cc3)cs2)cc1 (stereo not drawn),·,·,·,–,·,·
Cc1cccc(OCC(=O)NC(Cc2ccccc2)C(=O)O)c1 (stereo not drawn),–,–,–,–,–,–
COc1ccccc1-c1n[nH]c(=S)n1N,–,–,–,–,–,45µM
CN1CCc2c(sc3c2C(=O)NC(c2cccs2)N3)C1 (stereo not drawn),–,–,–,–,–,–
CC1N(C(=O)N2CCOCC2)CCN1S(=O)(=O)c1ccc(Cl)cc1 (stereo not drawn),–,–,–,–,–,–
COc1ncnc2c1NC1=C(S2)C(=NCCC(=O)O)CC(C)(C)C1,–,–,–,?,?,14.1µM
COc1ccc(S(=O)(=O)N2CCCOC2CNC(=O)C(=O)NCCCN2CCOCC2)cc1C (stereo not drawn),–,–,–,–,–,–
CC(C)=CCC/C(C)=C/CC/C(C)=C/CC/C=C(\C)CC/C=C(\C)CCC=C(C)C,–,·,·,·,·,–
COc1cccc(NC(=O)CN2CCN(C(=O)c3ccco3)CC2)c1,–,71µM,–,–,–,–
CCOC(=O)C(=O)Nc1nnc(C2CCCCC2)s1,–,–,–,24µM,–,?
CNc1ccc(C(=O)Oc2cc(O/N=[N+](\[O-])N(C)C)c([N+](=O)[O-])cc2[N+](=O)[O-])cc1,–,25.1µM,·,·,–,?
O=[N+]([O-])c1cccnc1N1CCC(c2cc(-c3ccc(Cl)cc3Cl)n[nH]2)CC1,–,–,–,10.6µM,–,–
CCCC1(c2ccccc2)NC(=O)N(CC(=O)N(C)Cc2c(F)cccc2Cl)C1=O (stereo not drawn),?,–,–,24µM,–,–
CN=C1NN=C(c2cc(C)n(-c3c(C)n(C)n(-c4ccccc4)c3=O)c2C)CS1,–,–,–,–,–,50µM
CC(C)C[C@@H](C=O)NC(=O)[C@H](CC(C)C)NC(=O)[C@H](CC(C)C)NC(=O)OCc1ccccc1,?,·,·,·,·,–
CCN(CC)CCC(=O)N1c2ccccc2Sc2ccc(C(F)(F)F)cc21,28.2µM,·,·,·,·,–
